Bioassay records (PubChem BioAssay)
A selection: hits, their analogues and other compounds. The true share with any hit is near 18%.
IL-1B inflam inh = inhibitors of inflammasome signaling (IL-1 beta secretion). hit rate 4.7% among 360,000. AID 743279. THP-1 LPS/ATP IL-1B secretion, AlphaLISA, 16 h; active compounds read low. activity change, % at 57.5 µM; in the data active = activity change below about -50%; inconclusive = mostly about -30% to -49%
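Secreted IL-1B measured by AlphaLISA bead assay after 16 h compound exposure of THP-1 cells; compounds (final up to 57.5 uM) added 1 h before LPS (250 ng/mL) and ATP (1.25 mM) stimulation; lower signal means less secretion.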
RORgamma inh = blocks mouse ROR gamma transcriptional activity. Drosophila S2 Gal4-RORgamma UAS-luciferase reporter, 20 h. Potency, µM (top dose mostly 53.6 µM), actives largely listed as inhibitors. hit rate 5.4% among 310,000. AID 2551; note: nearly all actives have a fitted effect of over 60% in size
Target sequence (P51450 whole entry, looked up, the tested form may be a part): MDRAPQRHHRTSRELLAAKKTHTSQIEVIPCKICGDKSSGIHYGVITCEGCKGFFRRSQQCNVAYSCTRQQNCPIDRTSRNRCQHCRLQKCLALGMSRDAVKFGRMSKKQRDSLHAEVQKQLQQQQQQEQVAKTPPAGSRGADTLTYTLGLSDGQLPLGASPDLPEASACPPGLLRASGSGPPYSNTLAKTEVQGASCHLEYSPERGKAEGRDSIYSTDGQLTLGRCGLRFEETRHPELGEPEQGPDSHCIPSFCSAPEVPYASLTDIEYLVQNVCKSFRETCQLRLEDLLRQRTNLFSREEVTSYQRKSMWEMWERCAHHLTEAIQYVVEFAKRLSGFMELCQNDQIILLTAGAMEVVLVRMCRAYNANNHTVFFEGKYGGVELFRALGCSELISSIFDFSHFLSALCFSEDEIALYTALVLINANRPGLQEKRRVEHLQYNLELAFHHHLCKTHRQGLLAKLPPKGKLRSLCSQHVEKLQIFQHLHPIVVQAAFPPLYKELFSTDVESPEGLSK
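Using a luciferase readout, inhibitors were identified by reduced reporter activity in Drosophila cells coexpressing a copper-inducible Gal4–ROR gamma fusion and UAS-driven Photinus luciferase, incubated 20 hr after 700 uM copper sulfate.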
VP16 counter = inhibits Gal4-VP16 luciferase reporter, ROR gamma counter-screen; Drosophila S2 Gal4-VP16 UAS-luciferase, luminescence, 20 h; Potency, µM (doses to about 53.6 µM), usual class: inhibitors; hit rate 3.5% among 310,000; AID 2546;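 note: Gal4-VP16 expression switched on by copper sulfate through the metallothionein promoter; nearly all actives have a fitted effect of over 50% in size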
LDHA inh = LDHA (human) enzyme inhibition; P00338; purified LDHA, NADH/diaphorase-resazurin fluorescence; active compounds read low; activity change, % (values are at about 110 or 230 µM); hit rate 0.15% among 480,000; AID 1347041; in the data active = activity change below about -30%; inconclusive = mostly about -25% to -30%
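Remaining NADH was detected by diaphorase (0.133 mg/mL) converting 37 µM resazurin to fluorescent resorufin, read at 0 and 20 minutes. The preceding 5-minute room-temperature reaction used 2 nM LDHA, 0.2 mM sodium pyruvate and 0.06 mM NADH at pH 7.4.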
TDP1 cell CPT = DT40-hTDP1 cell growth loss with CPT; hit rate 12% among 420,000; chicken DT40 Tdp1-/-;hTDP1 cells + 20 nM CPT, ATP luminescence, 48 h; Potency, µM (doses to about 46.2 µM), usual class: inhibitors; note: nearly all actives have a fitted effect of over 55% in size
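Chicken DT40 Tdp1-/- cells stably complemented with human TDP1 were seeded at 400 cells/well in medium containing 20 nM camptothecin, exposed to pin-transferred compounds, and grown at 37 °C for at least 48 hr. Viability was read as ATP luminescence.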
TDP1 cell noCPT = qHTS for Inhibitors of human tyrosyl-DNA phosphodiesterase 1 (TDP1): qHTS in cells in absence of CPT; Potency, µM (series often up to 46.2 µM), most hits filed as inhibitors; DT40 Tdp1-/- hTDP1 cells, no CPT, ATP luminescence, 48 h; hit rate 15% among 420,000; note: nearly all actives have a fitted effect of over 55% in size
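Stably hTDP1-transfected Tdp1-null chicken DT40 cells were treated with library compounds minus camptothecin and grown for at least 48 hr at 37 °C, after which cellular ATP was quantified by luminescence.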
A number is an active result; i = inactive; ? = inconclusive; nt = not tested or not shown; [ ] = remark or other dose. Unless noted, calls come from the whole dose curve; as a rule, active = well fitted curve in the direction sought with a large enough effect; inconclusive = small, poorly fitted or top-dose-only effect, or another doubt; inactive = no such curve, though single readings can be large; an effect the other way counts as inactive or inconclusive.

SMILES	IL-1B inflam inh	RORgamma inh	VP16 counter	LDHA inh	TDP1 cell CPT	TDP1 cell noCPT
Cc1cccc(NC2=C/C(=N/S(=O)(=O)c3cccs3)c3ccccc3C2=O)c1	-83	i	i	i	3.7µM	3.3µM
CCC(=O)C1=C(c2ccc(C)cc2)N(C(=O)CC)n2c(nnc2C2CCCCC2)S1	nt	nt	nt	i	?	26µM
CC(=O)c1cccc(S(=O)(=O)N2CCCC(c3nc(-c4ccc(C)o4)no3)C2)c1 (stereo unspecified)	i	i[10 µM]	i	i	18.4µM	?
CC(C)[C@@H]1CN=C(N)N1C[C@@H]1CCCN1C[C@H](C)N1C[C@@H](Cc2ccccc2)N(CCc2ccc(Cl)c(Cl)c2)C1=N	-75	nt	nt	i	?	?
CCOC(=O)c1cc2c(ccn2C)n1CC(=O)N1CCN(c2ccc(F)cc2)CC1	i	i	i	i	i	i
CCCCCCCN1C2=NCCCN2c2ccccc21	-72	i	?	i	2.6µM	2.3µM
Cc1cc2c(c(=O)n1Cc1cccnc1)C(Cc1ccccc1)C(C#N)=C(N)O2 (stereo unspecified)	i	?	14µM	i	i	i
CCCCN(C)C(=O)C1CCN(Cc2ccccc2)CC1	nt	nt	nt	i	nt	nt
CCCC(=O)Nc1ccc(C(N)=O)cc1	i	i	i	i	i	i
CCOC(=O)C1CCCN(c2c(C(=O)c3ccccc3)cnc3ccc(OC)cc23)C1 (stereo unspecified)	i	i	?	i	14.6µM	20.6µM
COc1ccc(OC)c(NS(=O)(=O)c2ccccc2)c1	nt	nt	nt	i	?	i
CC1CCCN(S(=O)(=O)c2ccc(C(=O)Nc3nnc(-c4ccccn4)o3)cc2)C1 (stereo unspecified)	i	1.8µM	i	i	?	21µM
Cc1ccc(S(=O)(=O)n2c(C)nc3ccccc32)cc1	i	i[1.91 µM]	i	i	i	i
Cc1c(C(=O)O)sc2ccsc12	nt	nt	nt	i	nt	nt
c1ccc(CCn2nnnc2C(c2cccs2)N2CCN(Cc3ccc4c(c3)OCO4)CC2)cc1 (stereo unspecified)	?	i	?	i	?	23.1µM
Cc1ccccc1NC(=S)NCCc1c[nH]c2ccccc12	i	7.9µM	11µM	i	i	?
CC1(C)CCc2cc3c4c(/c(=N\O)oc3cc2O1)CCCC4	nt	nt	nt	i	nt	nt
Cc1ccc(N(C)S(=O)(=O)c2cccc(C(=O)N(C)Cc3cnn(-c4ccccc4)c3)c2)cc1	-81	nt	nt	i	?	?
O=C(NCC1CCN(S(=O)(=O)c2ccccc2)CC1)Nc1ccc(F)cc1	i	i	i	i	?	?
Cc1ccccc1C(=O)N1CCN(CCNC(=O)C(=O)Nc2ccc(Br)cc2)CC1	i	i	i	i	14.6µM	?
COc1ccc(N2CCN(S(=O)(=O)c3ccc4c(c3)CCCN4C(C)=O)CC2)cc1	nt	nt	nt	i	16.4µM	?
COc1ccc(C(=O)NCCc2sc(-c3ccc(F)cc3)nc2C)cc1OC	nt	nt	nt	i	?	15µM
CC(C)c1ccc(C(=O)Nc2ccc(-c3nc4ccccc4s3)c(Cl)c2)cc1	nt	nt	nt	i	6.5µM	7.3µM
N/C(=N\OC(=O)c1cccc(Br)c1)c1ccccn1	i	10µM	18µM	i	?	i
CCCSc1nc2c(c(=O)n(C)c(=O)n2C)n1Cc1ccccc1Cl	nt	nt	nt	i	nt	nt
SMILES	IL-1B inflam inh	RORgamma inh	VP16 counter	LDHA inh	TDP1 cell CPT	TDP1 cell noCPT
COc1ccc(NC(=O)C(=O)NCCN2CCN(C(=O)c3ccc(C(C)(C)C)cc3)CC2)cc1	i	i	i	i	16.4µM	16.4µM
O=C(Nc1ccc(F)c(Cl)c1)N1Cc2cccn2-c2ccccc21	nt	nt	nt	i	nt	nt
O=C(CCS(=O)(=O)c1ccccc1)Nc1nccs1	i	i	i	i	?	?
CCN(CC)c1ccc(C=C2SC(=S)NC2=O)cc1	i	nt	nt	i	13µM	?
CC(=O)Nc1ccc(NC(=O)C2(C)Cc3c(-c4cccc(NC(C)=O)c4)ccnc3O2)cc1 (stereo unspecified)	i	nt	nt	i	i	i
C=C(C)COc1ccc(-c2ncncc2-c2ccc(Br)cc2)c(O)c1	i	i	i	i	i	i
CNC(=S)N/N=C/c1ccc(F)cc1F	nt	nt	nt	i	nt	nt
C/C(OC(=O)C12CC3CC(CC(C3)C1)C2)=C1/CCOC1=O	nt	nt	nt	i	nt	nt
COC(=O)c1c(-c2ccc(Cl)cc2)noc1N1CCN(c2ccc(F)cc2)CC1	nt	nt	nt	i	21µM	21µM
CCOC(=O)c1csc(NC(=O)C2CCCCC2)n1	i	i	?	i	i	i
COc1ccc2cc(C(=O)NC3CCN(C(C)=O)CC3)[nH]c2c1	nt	nt	nt	i	nt	nt
Cc1cc(N/N=C/c2ccccc2O)nc(-c2ccccc2O)n1	i	?	?	i	i	?
